# Laboratory results reported in ChEMBL document CHEMBL3988442, “University of Dundee, Small-Polar-MMV Screening Library” (2021).
# Results with a measured potency or affinity are listed apart.
# Target: Protein translocase subunit SecA (Escherichia coli (strain K12)) (UniProt P10408)
# Assay: Assay to Identify E. coli SecA ATPase Inhibitors
# Format: functional
# Design: scale not given: direction of the effect not stated beside the values
# Details: 30 µM
# Chain of Protein translocase subunit SecA (Escherichia coli (strain K12)) (P10408 whole entry): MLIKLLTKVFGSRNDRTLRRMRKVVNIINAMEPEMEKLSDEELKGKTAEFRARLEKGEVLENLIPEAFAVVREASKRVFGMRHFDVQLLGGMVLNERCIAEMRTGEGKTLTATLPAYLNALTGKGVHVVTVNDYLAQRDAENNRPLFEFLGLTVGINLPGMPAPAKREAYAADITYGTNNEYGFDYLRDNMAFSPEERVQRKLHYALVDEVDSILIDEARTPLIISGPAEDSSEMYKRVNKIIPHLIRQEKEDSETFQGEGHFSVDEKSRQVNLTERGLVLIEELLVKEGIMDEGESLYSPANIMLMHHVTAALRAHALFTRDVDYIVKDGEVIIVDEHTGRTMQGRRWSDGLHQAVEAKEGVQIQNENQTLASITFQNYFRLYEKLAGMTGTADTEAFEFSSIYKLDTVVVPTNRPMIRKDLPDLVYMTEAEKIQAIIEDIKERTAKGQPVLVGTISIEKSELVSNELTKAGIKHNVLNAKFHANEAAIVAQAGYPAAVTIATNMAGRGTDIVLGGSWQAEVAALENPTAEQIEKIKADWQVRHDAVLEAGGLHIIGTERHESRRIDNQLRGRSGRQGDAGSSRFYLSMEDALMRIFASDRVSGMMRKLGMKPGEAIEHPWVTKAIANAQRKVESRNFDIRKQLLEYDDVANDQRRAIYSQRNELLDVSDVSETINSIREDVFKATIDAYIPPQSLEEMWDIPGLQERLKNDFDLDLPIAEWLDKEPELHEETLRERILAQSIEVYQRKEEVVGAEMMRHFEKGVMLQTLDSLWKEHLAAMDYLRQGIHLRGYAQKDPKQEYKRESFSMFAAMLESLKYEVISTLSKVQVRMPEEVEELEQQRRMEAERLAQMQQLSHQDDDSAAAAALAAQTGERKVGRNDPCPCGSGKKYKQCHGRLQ
row,Structure (SMILES),Percent Effect [%]
1,N#CC1(C(=O)N2CCN(Cc3ccon3)CC2)CCC1,-1.32
2,Cc1ccc2c(c1)c(CNC(=O)C1CC(=O)N(C3CCCC3)C1)nn2C (stereo not given),1.21
3,CCOc1cc(C)nc(N2CCN(Cc3nccn3C)CC2)n1,0.029
4,CCN(CC)C(=O)CCNC(=O)N1CCC(c2ccccc2)C1 (stereo not given),-1.34
5,CCN1CCOC(CNCc2ccccc2OCC(=O)N(C)C)C1 (stereo not given),-1.78
6,CC(NCc1ccc(Cl)o1)c1nnc2n1CCCC2 (stereo not given),-1.28
7,Cc1ccc(NC(=O)Cn2cc(I)cn2)cc1,-4.63
8,CC(C)c1nnc2n1CCN(C(=O)CN1Cc3ccccc3C1=O)C2,-6.1
9,O=C(c1ccc(Cl)c(Cl)c1)N1CCCC(n2cncn2)C1 (stereo not given),-0.919
10,O=C1COc2cc(C(=O)NS(=O)(=O)c3ccccc3F)ccc2N1,-1.86
11,CN(C)[C@@H]1CCN(c2ncccn2)[C@H]1Cc1ccncc1,-4.35
12,O=C([C@H]1CCCO1)N1CCc2ncnc(NC3CC3)c2CC1,1.86
13,c1ccc(-c2nnc(CNCCn3cccn3)o2)cc1,-3.18
14,CC(C)c1nc2c(n1C)CCN(Cc1nc(-c3cccs3)no1)C2,-5.48
15,COCCN1CC[C@@H]2OC[C@H](C(=O)NCc3cccs3)C[C@@H]2C1,0.484
16,O=C(NCc1ccc(F)cc1)N1CCC(C2OCCO2)CC1,-3.74
17,CN(Cc1nnc(C2CC2)n1C)C1CCN(Cc2ccc(F)cc2)C1 (stereo not given),-0.349
18,CN(C(=O)c1cccc2[nH]ncc12)C1CCN(c2ccccn2)CC1,-8.48
19,Cc1nnc(N2CCC(CN(C)C(C)C)CC2)c(C#N)c1C,-4.73
20,Cc1cc(-c2nnc(SCC(=O)O)n2C(C)c2ccccc2)nn1C (stereo not given),-4.08
